Assay results from PubChem BioAssay (EPA / NIEHS).
Some compounds were tested as several samples or in several runs, with calls that do not always agree. Activity calls are given as the source filed them. The calls were made as follows: active = hit-call score of the fitted dose curve at least 0.9, where 1 is the maximum; inactive = score below 0.9.

Columns and labels:
[1] = read-out: Plasminogen activator inhibitor-1 (PAI1), SERPINE1 (gene 5054); test: BSK_MyoF_PAI1: BioMAP Diversity Plus: MyoF Assay for Plasminogen activator inhibitor-1 (PAI1) Biomarker Activity (AID 2284256); conditions: primary human lung fibroblasts
Outline: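 Primary human lung fibroblasts are dosed and incubated 24 h. PAI-1 is then measured by ELISA, while parallel cultures undergo SRB staining for overt cytotoxicity. Increases over DMSO define activity.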

[2] = read-out: Interleukin-8 (IL8), CXCL8 (gene 3576); test: BSK_MyoF_IL8: BioMAP Diversity Plus: MyoF Assay for Interleukin-8 (IL8) Biomarker Activity (AID 2284261); conditions: primary human lung fibroblasts
Outline: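 IL-8 levels were measured by ELISA in human lung fibroblasts harvested 24 h after compound addition. Responses were analysed as gain of signal over the DMSO baseline.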

[3] = read-out: Decorin, DCN (gene 1634); test: BSK_MyoF_Decorin: BioMAP Diversity Plus: MyoF Assay for Decorin Biomarker Activity (AID 2284265); conditions: primary human lung fibroblasts
Outline: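 Compound is added to lung fibroblast cultures; cells incubate 24 h; decorin is then measured by ELISA; the response is analysed upward against DMSO controls.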

[4] = BSK_MyoF_SRB: Viability Assessment in the BioMAP Diversity Plus: MyoF Assay (AID 2284267); conditions: primary human lung fibroblasts;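 also: total protein by SRB absorbance in parallel cultures as cytotoxicity measure; cells assessed 24 h after compound addition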
Outline: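 Human lung fibroblasts, 24 h after chemical dosing; total protein measured by 0.1% sulforhodamine B staining after 10% TCA fixation, read at 560 nm, fitted relative to DMSO baseline.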

[5] = read-out: Matrix Metallopeptidase 1 (MMP1), MMP1 (gene 4312); test: BSK_MyoF_MMP1: BioMAP Diversity Plus: MyoF Assay for Matrix Metallopeptidase 1 (MMP1) Biomarker Activity (AID 2284268); conditions: primary human lung fibroblasts
Outline: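 Lung fibroblast cultures were dosed with test chemicals and, after 24 h, MMP1 levels were measured by ELISA; responses were referenced to DMSO and analysed for increases.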

[6] = read-out: Interferon-inducible T-cell alpha chemoattractant (ITAC), CXCL11 (gene 6373); test: BSK_hDFCGF_ITAC: BioMAP Diversity Plus: hDFCGF Assay for Interferon-inducible T-cell alpha chemoattractant (ITAC) Biomarker Activity (AID 2284251); conditions: primary human foreskin fibroblasts
Outline: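 Primary human foreskin fibroblasts (hDFCGF system) treated for 24 h; I-TAC quantified by ELISA. Gain-direction fitting versus DMSO; parallel SRB staining of total protein flagged overt cytotoxicity.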

[7] = read-out: Plasminogen activator inhibitor-1 (PAI1), SERPINE1 (gene 5054); test: BSK_KF3CT_PAI1: BioMAP Diversity Plus: KF3CT Assay for Plasminogen activator inhibitor-1 (PAI1) Biomarker Activity (AID 2284252); conditions: primary human keratinocytes with fibroblasts
Outline: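 Human keratinocyte/foreskin fibroblast co-culture dosed for 24 h; PAI-1 measured by ELISA, fitted in positive direction against DMSO baseline. Parallel SRB total-protein staining (0.1% SRB, 560 nm) assesses overt cytotoxicity.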

[8] = read-out: Interleukin-8 (IL8), CXCL8 (gene 3576); test: BSK_KF3CT_IL8: BioMAP Diversity Plus: KF3CT Assay for Interleukin-8 (IL8) Biomarker Activity (AID 2284254); conditions: primary human keratinocytes with fibroblasts
Outline: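 Chemicals were added to co-cultured human keratinocytes and foreskin fibroblasts, incubated 24 h, then IL-8 was quantified by ELISA. Cytotoxicity was tracked by sulforhodamine B total-protein staining in parallel cultures.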

[9] = read-out: Intercellular Adhesion Molecule 1 (ICAM1), ICAM1 (gene 3383); test: BSK_BE3C_ICAM1: BioMAP Diversity Plus: BE3C Assay for Intercellular Adhesion Molecule 1 (ICAM1) Biomarker Activity (AID 2284278); conditions: primary human bronchial epithelial cells;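 also: cell-surface ICAM-1 protein level quantified by ELISA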
Outline: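 Primary human bronchial epithelial cells in BE3C system, 24 h after chemical dosing; cell-surface ICAM-1 measured by ELISA relative to DMSO. Parallel SRB staining (0.1% SRB after 10% TCA fixation, read at 560 nm) assessed cytotoxicity.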

[10] = read-out: TIMP metallopeptidase inhibitor 1 (TIMP1), TIMP1 (gene 7076); test: BSK_MyoF_TIMP1: BioMAP Diversity Plus: MyoF Assay for TIMP metallopeptidase inhibitor 1 (TIMP1) Biomarker Activity (AID 2284269); conditions: primary human lung fibroblasts
Outline: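 ELISA quantified TIMP-1 levels after 24 h dosing of primary human lung fibroblasts, with DMSO as baseline. Parallel SRB total protein staining (0.1% SRB after TCA fixation, 560 nm) flagged overt cytotoxicity.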

Measured: AC50

CCCCCCCCCCCCN(C)C
inactive: [1] | [2] | [3] | [4] | [5]

c1ccc(-c2cccc(-c3ccccc3)c2)cc1
active: [2] 20 µM | [4] 22.5 µM | [5] 8.44 µM
inactive: [1] | [3]

OCCCCO
inactive: [6] | [7] | [8] | [9]

O=[N+]([O-])c1ccc(Nc2ccccc2)cc1
inactive: [1] | [2] | [3] | [4] | [5]

CCN(CC)C(=O)C(Cl)=C(C)OP(=O)(OC)OC
inactive: [1] | [2] | [3] | [4] | [5]

Cc1cc(Cl)ccc1N
inactive: [1] | [2] | [3] | [4] | [5]

CC1(C)[C@H](C(=O)O[C@H](C#N)c2cccc(Oc3ccccc3)c2)[C@@H]1/C=C(\Cl)C(F)(F)F
inactive: [1] | [2] | [3] | [4] | [5]
active: [1] 0.0141 µM | [5] 3.39 µM

CCOC(=O)CC(=O)CCl
inactive: [1] | [2] | [3] | [4] | [5]

O=S(=O)(c1ccc(Cl)cc1)c1cc(Cl)c(Cl)cc1Cl
inactive: [1] | [2] | [3] | [4]
active: [5] 20 µM

CC(C)(C)c1cc([N+](=O)[O-])cc(C(C)(C)C)c1O
active: [1] 0.016 µM
inactive: [2] | [3] | [4] | [5]

CC(C)(COCC1CO1)COCC1CO1 (centres undefined)
inactive: [1] | [2] | [3] | [4] | [5]

CCCCOC(=O)COC(=O)c1ccccc1C(=O)OCCCC
inactive: [6] | [7] | [8] | [9]

COCC(=O)N(c1c(C)cccc1C)[C@H](C)C(=O)OC
inactive: [1] | [2] | [3] | [4] | [5]

Oc1cccc(-c2ccccc2)c1
active: [4] 31.1 µM | [5] 31.2 µM
inactive: [1] | [2] | [3]

Nc1ccc(N)cc1
inactive: [1] | [2] | [3] | [4] | [5]

CCOC(=O)C(SP(=S)(OC)OC)c1ccccc1 (centres undefined)
inactive: [1] | [2] | [3] | [4] | [5]

CCOP(=S)(OCC)SCS(=O)(=O)C(C)(C)C
inactive: [1] | [2] | [3] | [4] | [5]

O=C1C=CC(=O)c2ccccc21
inactive: [2]
active: [1] 4.23 µM | [3] 1.33 µM | [4] 4.69 µM | [5] 10.1 µM

Cc1ccc(OP(=O)(Oc2ccc(C)cc2C)Oc2ccc(C)cc2C)c(C)c1
inactive: [1] | [2] | [3] | [4]
active: [5] 5.97 µM

Cc1cc(C(C)(C)c2ccc(O)c(C)c2)ccc1O
inactive: [1] | [2] | [3]
active: [4] 13.7 µM | [5] 15.7 µM

Cc1ccc2nc3sc(=O)sc3nc2c1
active: [2] 3.31 µM | [3] 5 µM | [5] 5 µM
inactive: [1] | [4]

[Cl][Sn]([c]1ccccc1)([c]1ccccc1)[c]1ccccc1
active: [1] 0.169 µM | [3] 0.167 µM | [4] 1.36 µM | [5] 0.423 µM
inactive: [2]

OC(Cc1ccccc1Cl)(Cn1[nH]cnc1=S)C1(Cl)CC1 (centres undefined)
inactive: [3] | [5]
active: [1] 34.5 µM | [2] 12.3 µM | [4] 32.2 µM

C[C@]12CC[C@@H](O)C[C@@H]1CC[C@@H]1[C@@H]2CC[C@]2(C)C(=O)CC[C@@H]12
inactive: [1] | [2] | [3] | [4] | [5]

O=C(Cc1ccccc1)OCCc1ccccc1
inactive: [6] | [7] | [8] | [9]

O=[N+]([O-])c1cccc2ccccc12
inactive: [1] | [2] | [3] | [4] | [5]

c1ccc2sc(SNC3CCCCC3)nc2c1
inactive: [1] | [3] | [4] | [5] | [10]
active: [2] 6.46 µM

Nc1c(Oc2ccccc2)cc(O)c2c1C(=O)c1ccccc1C2=O
inactive: [1] | [3] | [4] | [5] | [10]
active: [2] 10 µM

OC(Cc1ccccc1Cl)(Cn1cncn1)C1(Cl)CC1 (centres undefined)
inactive: [1] | [2] | [3] | [4] | [5]

Cc1c([N+](=O)[O-])c(C)c([N+](=O)[O-])c(C(C)(C)C)c1[N+](=O)[O-]
active: [5] 20 µM
inactive: [1] | [2] | [3] | [4]

CCOP(=S)(OCC)OP(=S)(OCC)OCC
inactive: [1] | [2] | [3] | [4] | [5] | [10]

CCCCN(CCCC)C(=S)[S-].CCCCN(CCCC)C(=S)[S-].[Ni+2]
inactive: [1] | [2] | [3] | [4] | [5]

CCOC(=O)CCN(SN(C)C(=O)Oc1cccc2c1OC(C)(C)C2)C(C)C
inactive: [1] | [2] | [3] | [4] | [5]

CCOP(=O)(OCC)SCCSCC
inactive: [1] | [2] | [3] | [4] | [5]

Cc1cc(Cl)ccc1OC(C)C(=O)O (centres undefined)
inactive: [1] | [2] | [3] | [4] | [5]

NC(=O)CCl
inactive: [1] | [2] | [3] | [4] | [5] | [10]

Cc1ccccc1OP(=O)(Oc1ccccc1)Oc1ccccc1
active: [1] 13.5 µM | [2] 0.731 µM | [3] 2.3 µM | [4] 20 µM | [5] 29.6 µM | [10] 0.0187 µM

CCC(C)(C#N)N=NC(C)(C#N)CC (centres undefined)
inactive: [1] | [2] | [3] | [4] | [5]

O=S(=O)(C(Cl)(Cl)Cl)C(Cl)(Cl)Cl
inactive: [2]
active: [1] 3.03 µM | [3] 3.37 µM | [4] 3.81 µM | [5] 7.05 µM

O=C(O)COc1cc(Cl)c(Cl)cc1Cl
inactive: [1] | [2] | [3] | [4] | [5]

CC(C=O)Cc1ccc2c(c1)OCO2 (centres undefined)
inactive: [1] | [2] | [3] | [4] | [5]

C#CCOC(=O)/C=C(C)/C=C/CC(C)CCCC(C)C (centres undefined)
inactive: [1] | [3] | [4] | [5] | [10]
active: [2] 4.33 µM

Oc1ccc(Cc2ccc(O)cc2)cc1
inactive: [1] | [2] | [3] | [4] | [5]

CC(C)=CC1C(C(=O)OCc2cccc(Oc3ccccc3)c2)C1(C)C (centres undefined)
inactive: [1] | [2] | [3] | [4] | [5]

CCOP(=O)(OCC)OC(=CCl)c1ccc(Cl)cc1Cl
inactive: [1] | [2]
active: [3] 20 µM | [4] 30.4 µM | [5] 31.7 µM

O=C(CCl)NCO
inactive: [1] | [3] | [4] | [5] | [10]
active: [2] 3.97 µM

C=CC(Cl)CCl (centres undefined)
active: [1] 0.806 µM | [4] 9.58 µM | [10] 0.061 µM
inactive: [2] | [3] | [5]

Cc1cccc(OP(=O)(Oc2cccc(C)c2)Oc2cccc(C)c2)c1
active: [1] 0.016 µM
inactive: [2] | [3] | [4] | [5]

CC(C)N(C(=O)CCl)c1ccccc1
inactive: [5]
active: [1] 3.09 µM | [2] 20 µM | [3] 6 µM | [4] 3.67 µM | [10] 3.53 µM

Cc1ccccc1OP(=O)(Oc1ccccc1C)Oc1ccccc1C
inactive: [5]
active: [1] 11.9 µM | [2] 5.42 µM | [3] 20 µM | [4] 12.8 µM

N#CCCC(Br)(C#N)CBr (centres undefined)
active: [1] 26.4 µM | [4] 14.1 µM
inactive: [2] | [3] | [5]

O=c1oc2ccccc2c(O)c1C(CC(O)c1ccc(-c2ccc(Br)cc2)cc1)c1ccccc1 (centres undefined)
active: [1] 3.64 µM | [2] 19.1 µM | [3] 9.45 µM | [4] 9.02 µM
inactive: [5]

Oc1c(Br)cc(Br)cc1Br
active: [2] 13.9 µM | [5] 12.4 µM
inactive: [1] | [3] | [4] | [10]
